Shown are actives, neighbours in structure and some others; about 12% of the full set was active somewhere.
Cycloheximide cs = counter-screen for Shiga toxin inhibitors: cycloheximide protein synthesis inhibition; cell reporter, cycloheximide protein synthesis inhibition counterscreen; max response, %; 300,000 compounds, 12% hits; AID 2314; in the data active means max response mostly above about 13%, no sharp cut-off; inactive means mostly below about 14%; further: read at 38.3 µM for the half of the compounds with a filed dose
SARS PLP yeast = blocks SARS-CoV papain-like protease in a yeast assay | S. cerevisiae expressing SARS-CoV PLpro, growth rescue | Potency, µM (series often up to 32.9 µM), actives largely listed as activators | AID 485353 | 330,000 compounds, 0.19% hits; further: nearly all actives have a fitted effect of over 55% in size
NS1 inh = blocks influenza NS1 protein function; Potency, µM (series often up to 46.1 µM); 270,000 compounds, 0.4% hits; further: actives are rising curves; nearly all actives have a fitted effect of over 50% in size
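Recovery from NS1-induced slow growth read by OD600 in budding yeast switched to galactose assay medium (pH 6.0, -URA) at 1:100 dilution. Compound 23 nl per well; the matching strain lacking NS1 serves as control.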
Shiga inhibitor = blocks Shiga toxin action in Vero cells; AID 2315; Vero cells, Shiga toxin protein synthesis inhibition reporter; 290,000 compounds, 9.2% hits; inhibition, % at 38.7 µM; in the data active means inhibition mostly above about 28%, no sharp cut-off; inactive means mostly below about 43%
Hits are given with their value; – = inactive; · = not tested or not shown. Unless noted, the call rests on the fitted dose curve.

SMILES | Cycloheximide cs | SARS PLP yeast | NS1 inh | Shiga inhibitor
CC1CCCN(C(=O)Cn2nnc(-c3ccc(F)cc3)n2)C1 (stereo not drawn) | – | – | – | –
COCC(=O)N1CCC(Oc2ccc(C(=O)NCCc3ncccc3C)cc2)CC1 | – | – | – | –
Cc1ccccc1OCCSc1nnc(C)n1-c1ccccc1 | 19 | – | – | –
Cc1ccc(C(=O)N/N=C/c2ccc3c(c2)OCO3)o1 | 62.6 | – | – | 60.4
CCc1ccc(OCC(=O)NC(C)(C)C)cc1 | 23 | – | – | 44
Cc1ccc(-c2nc(NCc3ccco3)c3ccccc3n2)cc1 | 69 | – | – | 36
O=C(NCc1cccnc1)c1cc(Cl)ccc1[N+](=O)[O-] | – | – | – | –
CC(C)c1cc(C(=O)N/N=C/c2c[nH]c3ccccc23)n[nH]1 | 17.1 | – | – | 53.1
O=C(CC1CCCCC1)NC1CCCC1 | 19.0 | – | – | –
CCn1cc(C(=O)NC(C)CCc2ccccc2)c(=O)c2cc(S(=O)(=O)N(C)C)ccc21 (stereo not drawn) | – | – | – | –
O=C(OCc1ccccc1Cl)c1cccnc1Cl | – | – | – | –
O=C(CSc1nnc(-c2ccco2)o1)c1ccc(F)c(F)c1 | – | – | – | –
Cc1ccc(C)c(OCc2cc(C(=O)N3CCN(c4ccccc4)CC3)no2)c1 | 92.7 | – | – | 97.6
O=c1oc2cc(OCc3c(F)cccc3Cl)ccc2cc1-c1ccccn1 | – | – | – | –
O=C(C1CC1)N(Cc1ccco1)c1nc(-c2ccccc2)cs1 | 8.3 | – | – | –
COc1ccc(N2C(=O)c3ccc(C(=O)Nc4ccc(NC(C)=O)cc4)cc3C2=O)cc1 | – | – | – | –
CCc1cc(=O)oc2c3c(cc(OCC(=O)NCc4ccncc4)c12)OC(C)(C)CC3 | – | – | – | –
CCc1ccc(N2CC(C(=O)Nc3cccc(S(=O)(=O)N4CCCC4)c3)CC2=O)cc1 (stereo not drawn) | · | – | · | ·
O=C(NCc1ccc2c(c1)OCO2)c1cc(Cl)ccc1Cl | 13 | – | – | ·
O=C(c1cc2cc(Cl)ccc2[nH]1)N1CCN(Cc2ccc3c(c2)OCO3)CC1 | 13.3 | – | – | –
COc1cc(C2C(C#N)=C(N)Oc3cc(C)n(CCN4CCOCC4)c(=O)c32)cc(OC)c1OC (stereo not drawn) | 41 | – | – | –
CCc1nc2ccc(C(=O)NCCc3ccco3)cc2nc1CC | 44.7 | – | – | 64.8
COc1ccccc1-c1nnc(NC(C)=O)s1 | 38 | – | – | 49
COc1cccc(C(=O)Nc2ccncc2)c1 | – | – | – | –
OC[C@@H]1CCC[C@H](n2cnc3c(=S)nc[nH]c32)O1 | · | · | – | ·
SMILES | Cycloheximide cs | SARS PLP yeast | NS1 inh | Shiga inhibitor
O=C(O)CC(CC(=O)Nc1ccc(-c2ccccc2)cc1)c1ccccc1 (stereo not drawn) | – | – | – | –
CCCCCc1cccnc1 | – | – | – | –
Cc1ccc(NC(=O)C2C3CCC(O3)C2C(=O)O)cc1Cl (stereo not drawn) | – | – | – | –
O=C(CN1C(=O)NC2(CCCCCCC2)C1=O)NCc1ccccc1Cl | · | – | · | ·
O=S(=O)(/C=C/c1ccccc1)Oc1ccccc1 | 28 | – | – | –
CCCn1cnnc1CNC(=O)C1CCC(=O)N(CCc2cccc(F)c2)C1 (stereo not drawn) | – | – | – | –
CC[C@H](C)[C@@H](C(=O)NCCCCCCCCCCC(=O)N1CCNCC1)n1cc(CCCCCN)nn1 | · | – | · | ·
CC(C)Sc1ncnc2c1oc1ccccc12 | 32 | – | – | 85
CN(C)c1cccc(-c2nnc(SCCCC#N)o2)c1 | 49 | – | – | 91
Cc1nc(-c2ccc(C(=O)N3CCCC3)cc2)cs1 | 36.8 | – | · | 131.6
O=C(N/N=C/c1ccccc1OCc1ccccc1)c1cccnc1 | 13 | – | – | –
CCc1ccc(S(=O)(=O)N/N=C\c2ccc3c(c2)OCO3)cc1 | – | – | – | –
CNc1nc(C)nc(N/N=C/c2ccccc2)n1 | 28 | – | – | –
COc1c(O)cc2oc(-c3ccc(O)cc3)cc(=O)c2c1O | 12.9 | – | – | 51.4
Cc1ccc(O)c(C2=Nc3ccccc3N=C(c3cccc([N+](=O)[O-])c3)C2)c1 | 38.0 | – | · | 67.1
O=c1c(NCCc2ccccc2)c(-c2ccccc2)c1=O | – | – | – | –
O=C(Nc1ccc2c(c1)OCCO2)c1ccc(Cl)c(S(=O)(=O)N2CCOCC2)c1 | 42 | – | – | 66
COc1ccc2c(COC(=O)c3n[nH]c4ccccc34)cc(=O)oc2c1 | 26.0 | – | – | 106.8
Cc1ccccc1-c1nnn(CC(=O)N2CCN(C(=O)c3ccco3)CC2)n1 | · | – | · | ·
Cc1ccccc1/C=C1\Oc2ccccc2C1=O | · | – | · | ·
O=C(CP(=O)(c1ccccc1)c1ccccc1)Nc1nc2ccccc2s1 | – | – | – | –
O=C(O)c1cc(N/N=C/C=C/c2ccccc2[N+](=O)[O-])ccc1Cl | 42 | – | – | 68
O=C(NCc1ccccc1)c1c[nH]c2ccc(S(=O)(=O)Nc3ccc4c(c3)OCCO4)cc2c1=O | – | – | – | 49
Oc1ccccc1Nc1nc(NCc2ccco2)c2ccccc2n1 | – | – | – | –
CC(C(=O)NCc1ccco1)c1ccc([N+](=O)[O-])cc1 (stereo not drawn) | – | – | – | –
CCOC(=O)c1cc(-c2ccccc2)n[nH]1 | 18.6 | – | – | 46.9

High-throughput results (PubChem)
